Where “and” joins values, the source holds several entries; their conditions need not be identical. Equal values may be shown once. The campaign covered roughly 78,000 compounds. About 1,800 (2.3%) were called active. Not shown: some 27% with an inconclusive outcome. Rule as the data show it: active = inhibition above about 30%; inconclusive = mostly about 10% to 28%; inactive = weaker than that. Only a selection was taken, and actives are over-represented in it overall.
Biological target: Interleukin-1 receptor-like 1 (Homo sapiens) (UniProt Q01638)
Assay: blocks human ST2 binding to IL-33, primary screen, biochemical, AlphaLISA (AID 1259354)
Conditions: AlphaLISA ST2-Fc/biotin-IL-33 interaction, 1 h; at 17 µM, hits give high values

Chain of Interleukin-1 receptor-like 1 (Homo sapiens) (Q01638 whole entry, looked up): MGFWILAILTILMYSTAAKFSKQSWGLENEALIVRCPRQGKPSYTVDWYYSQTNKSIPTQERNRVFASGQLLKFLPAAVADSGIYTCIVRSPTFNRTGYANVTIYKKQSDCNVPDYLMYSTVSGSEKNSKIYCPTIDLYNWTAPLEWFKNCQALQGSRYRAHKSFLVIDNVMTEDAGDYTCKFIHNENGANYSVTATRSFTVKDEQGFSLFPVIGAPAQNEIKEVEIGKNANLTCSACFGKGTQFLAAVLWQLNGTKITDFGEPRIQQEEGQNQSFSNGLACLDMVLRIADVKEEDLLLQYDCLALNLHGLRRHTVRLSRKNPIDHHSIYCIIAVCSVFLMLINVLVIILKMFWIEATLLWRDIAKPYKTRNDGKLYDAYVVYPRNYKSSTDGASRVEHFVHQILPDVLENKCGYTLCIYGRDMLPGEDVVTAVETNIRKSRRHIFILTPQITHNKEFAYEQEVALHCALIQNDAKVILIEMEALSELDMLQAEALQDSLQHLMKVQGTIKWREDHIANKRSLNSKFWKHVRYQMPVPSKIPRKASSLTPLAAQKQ

Q: For O=S(=O)(c1ccccc1)N1CCN(c2cc(-c3ccc(F)cc3)ncn2)CC1, which inhibition is on record?
A: The inhibition was “inactive”.

Q: For CCOCCCNC(=O)c1oc2ccc(S(=O)(=O)N3CCC(C)CC3)cc2c1C, which inhibition is on record?
A: Its inhibition is “inactive”.

Q: For Nc1nonc1-n1nnc(CN2CCCCC2)c1CN1CCCCC1, which inhibition is on record?
A: Its inhibition is “inactive”.

Q: With CN(Cc1ccccc1)C(=O)CN1C(=O)/C(=C\c2cccc(Cl)c2)Sc2ccccc21 as the compound, how does the inhibition read?
A: Its inhibition is 44% (active).

Q: For CCOC(=O)CSC1=C(C#N)C(c2ccccc2)CC(=O)N1 (stereo not drawn), which inhibition is on record?
A: Its inhibition is “inactive”.

Q: Which inhibition does the source give for CSCCC(NS(=O)(=O)c1cccc2nsnc12)C(=O)O (stereo not drawn) here?
A: The inhibition was “inactive”.

Q: Which inhibition does the source give for O=[N+]([O-])c1cc(Cl)ccc1N1CCCNCC1 here?
A: The inhibition was “inactive”.

Q: Which inhibition does the source give for COc1cc2c(C(=O)N3CCCC3)cn(C)c(=O)c2cc1OC here?
A: The inhibition was “inactive”.

Q: For COc1cc(OC)cc(C(=O)Nc2cc(N3CCCS3(=O)=O)ccc2OC)c1, which inhibition is on record?
A: Its inhibition is “inactive”.

Q: How did the inhibition turn out when N#Cc1c(-n2ncnc2-c2ccccc2)sc2c1CCCC2 was run?
A: The inhibition was 31% (active).

Q: With c1ccc(-c2csc3ncnc(N4CCCCC4)c23)cc1 as the compound, how does the inhibition read?
A: The inhibition was “inactive”.

Q: With O=C(CN1C(=O)CC(c2ccccc2)=Nc2ccccc21)Nc1ccc(Cl)cc1 as the compound, how does the inhibition read?
A: Its inhibition is “inactive”.

Q: Fc1ccccc1CSc1nnc2c(n1)OC(c1cccnc1)Nc1ccccc1-2 (stereo not drawn) was tested. Which inhibition did it give?
A: Its inhibition is “inactive”.

Q: For N#Cc1c2c(c(-n3ccnc3)n3c1nc1ccccc13)CCC2, which inhibition is on record?
A: Its inhibition is “inactive”.

Q: With CCCOc1ccccc1/C=C1/C(=O)N=C(N)N1C as the compound, how does the inhibition read?
A: Its inhibition is “inactive”.

Q: With CC(C)c1ccc(Nc2c(-c3cccs3)nc3cnccn23)cc1 as the compound, how does the inhibition read?
A: The inhibition was “inactive”.

Q: How did the inhibition turn out when Cc1cc(=O)[nH]c(SCC(=O)Nc2ccc(F)cc2)n1 was run?
A: Its inhibition is “inactive”.

Q: How did the inhibition turn out when COc1ccc(C2=NN3COc4ccc(Cl)cc4C3C2)cc1 (stereo not drawn) was run?
A: The inhibition was “inactive”.

Q: With COC(=O)c1cccc(-c2nccn2CCc2cccc(F)c2)n1 as the compound, how does the inhibition read?
A: Its inhibition is “inactive”.

Q: CNc1nc2c(C)cccn2c(=O)c1C=Nc1ccc(OC)cc1 was tested. Which inhibition did it give?
A: Its inhibition is 98% (active).

Q: COc1ccc(Cl)cc1C(=O)N1CCN(c2cccc(Cl)c2)CC1 was tested. Which inhibition did it give?
A: The inhibition was “inactive”.

Q: How did the inhibition turn out when Cc1cccc2nc(-c3ccco3)c(Nc3ccc(F)cc3)n12 was run?
A: The inhibition was “inactive”.

Q: How did the inhibition turn out when O=C(CN1CCCN(Cc2ccccc2)S1(=O)=O)NCCc1ccccc1 was run?
A: Its inhibition is “inactive”.

Q: Which inhibition does the source give for COc1cc(NS(=O)(=O)c2ccc3c(c2)CCN3C(=O)C2CC2)cc(OC)c1 here?
A: The inhibition was “inactive”.

Q: CCOc1ccc(Br)c(/C=C2\C(=O)Nc3ccc(Br)cc32)c1 was tested. Which inhibition did it give?
A: Its inhibition is 60% (active).

Q: How did the inhibition turn out when O=C(c1ccco1)N1CCN(c2ccc([N+](=O)[O-])cc2)CC1 was run?
A: The inhibition was “inactive”.

Q: Which inhibition does the source give for N#Cc1c(-n2ncnc2-c2ccc3c(c2)OCO3)sc2c1CCCC2 here?
A: Its inhibition is 47% (active).

Q: Which inhibition does the source give for O=C(CN1CCOC1=O)NCc1cnn2ccccc12 here?
A: The inhibition was “inactive”.

Q: How did the inhibition turn out when O=C(O)c1ccc(O)c(C=Nc2ccc3oc(-c4ccccc4)nc3c2)c1 was run?
A: The inhibition was “inactive”.

Q: O=[N+]([O-])c1cccc(S(=O)(=O)Nc2cccnc2Cl)c1 was tested. Which inhibition did it give?
A: The inhibition was “inactive”.

Q: Cc1cc2oc(=O)cc(CN(C)C(C)c3ccon3)c2cc1C (stereo not drawn) was tested. Which inhibition did it give?
A: Its inhibition is “inactive”.

Q: Which inhibition does the source give for O=C(CCCn1cnnn1)N1CCOC(c2ccc(Cl)c(Cl)c2)C1 (stereo not drawn) here?
A: The inhibition was “inactive”.

Q: Which inhibition does the source give for COc1cccc(N2CCN(Cc3cccs3)CC2)c1 here?
A: Its inhibition is “inactive”.

Q: For CCn1cc(S(=O)(=O)N2CCCC2c2ccccn2)c(C)n1 (stereo not drawn), which inhibition is on record?
A: The inhibition was “inactive”.

Q: O=C(Nc1ccc([N+](=O)[O-])cc1Cl)c1cccc(Br)c1 was tested. Which inhibition did it give?
A: Its inhibition is “inactive”.

Q: Which inhibition does the source give for O=C(C(NS(=O)(=O)c1cccs1)c1ccccc1)N1CCc2ccccc21 (stereo not drawn) here?
A: The inhibition was “inactive”.

Q: Which inhibition does the source give for Cc1nc(-c2cccc(NC(=O)C3CCN(c4ccccc4)C3=O)c2)no1 (stereo not drawn) here?
A: The inhibition was 37% (active).

Q: For C=CCn1c(=O)c2c(nc3n2CCN3c2ccc(C)cc2)n(C)c1=O, which inhibition is on record?
A: Its inhibition is “inactive”.

Q: With COCCO[C@H]1[C@H](NC(=O)C(C)C)c2ccccc2C12CCN(C(=O)c1cc(C(C)C)on1)CC2 as the compound, how does the inhibition read?
A: The inhibition was “inactive”.

Q: With O=C(NC(Nc1cccc([N+](=O)[O-])c1)C(Cl)(Cl)Cl)c1ccc(Br)cc1 (stereo not drawn) as the compound, how does the inhibition read?
A: The inhibition was “inactive”.

Q: How did the inhibition turn out when CCOc1ccc2c(=O)c(Oc3ccc(F)cc3)c(C)oc2c1 was run?
A: Its inhibition is “inactive”.

Q: COc1ccc(N=Cc2ccc3ncccc3c2)cc1 was tested. Which inhibition did it give?
A: Its inhibition is “inactive”.

Q: How did the inhibition turn out when Clc1cccc(CN2CCN(c3ccccn3)CC2)c1 was run?
A: The inhibition was “inactive”.

Q: O=C(c1ccnc(-n2cnnc2)c1)N1CCC2(CC1)C(=O)Nc1ccccc12 was tested. Which inhibition did it give?
A: Its inhibition is “inactive”.

Q: For CCC(C)(C)C1CCc2c(sc(NC(=O)c3cc(OC)c(OC)c(OC)c3)c2C(N)=O)C1 (stereo not drawn), which inhibition is on record?
A: Its inhibition is “inactive”.

Q: How did the inhibition turn out when CCn1c(C)csc1=Nc1cccc(C(F)(F)F)c1 was run?
A: Its inhibition is “inactive”.

Q: How did the inhibition turn out when COc1ccc(C2=NN(C(C)=O)C(c3cc(OC)ccc3OC)C2)cc1 (stereo not drawn) was run?
A: Its inhibition is “inactive”.

Q: For COc1ccc(C2NC(=O)N(C)C(C)=C2[N+](=O)[O-])cc1 (stereo not drawn), which inhibition is on record?
A: Its inhibition is “inactive”.

Q: For Cc1ccc(N2C(=O)CC(Nc3ccc(N4CCOCC4)cc3)C2=O)c(Br)c1 (stereo not drawn), which inhibition is on record?
A: Its inhibition is 56% (active).

Q: Which inhibition does the source give for COc1cc(OC)cc(C(=O)N2c3ccccc3Sc3ccccc32)c1 here?
A: The inhibition was “inactive”.

Q: How did the inhibition turn out when CC(CN1CCN(C)C2(CCN(C(=O)c3ccco3)CC2)C1)c1ccccc1 (stereo not drawn) was run?
A: Its inhibition is 30% (active).

Q: With O=C(CSC1=Nc2ccccc2C2=NC(Cc3ccccc3)C(=O)N12)NC1CCCCC1 (stereo not drawn) as the compound, how does the inhibition read?
A: Its inhibition is “inactive”.

Q: For O=C(Nc1ccc([N+](=O)[O-])cc1Br)c1ccncc1, which inhibition is on record?
A: Its inhibition is “inactive”.

Q: Cn1c(=O)c2c(nc(N3CCCCCC3)n2CC(O)COc2ccc(Cl)cc2)n(C)c1=O (stereo not drawn) was tested. Which inhibition did it give?
A: The inhibition was “inactive”.

Q: O=c1c2c(nc(SCc3ccccc3F)n1-c1ccccc1)CCS2 was tested. Which inhibition did it give?
A: The inhibition was “inactive”.

Q: How did the inhibition turn out when COc1cccc(-c2ncnn2-c2sc3c(c2C#N)CCCCC3)c1 was run?
A: The inhibition was 65% (active).

Q: How did the inhibition turn out when COc1ccc(-c2nc3s/c(=C\C4=Cc5ccccc5OC4C)c(=O)n3n2)cc1 (stereo not drawn) was run?
A: The inhibition was “inactive”.

Q: Which inhibition does the source give for O=C(Nc1ccc2c(c1)OCO2)C1CCN(S(=O)(=O)c2ccc(F)cc2)CC1 here?
A: The inhibition was “inactive”.

Q: For O=C(CN1C(=O)/C(=C\c2ccc(C(F)(F)F)cc2)Sc2ccccc21)NCc1ccco1, which inhibition is on record?
A: Its inhibition is 32% (active).

Q: How did the inhibition turn out when CC1CCCC(NC(=O)C2CCCN(S(=O)(=O)c3cnc[nH]3)C2)C1C (stereo not drawn) was run?
A: Its inhibition is “inactive”.

Q: CN1CCN(C(=O)c2ccnc(-c3cc(N)nc4[nH]ccc34)c2)CC1 was tested. Which inhibition did it give?
A: Its inhibition is 30% (active).

Q: COc1ccc(-c2csc(=Nc3ccccc3)n2C)cc1 was tested. Which inhibition did it give?
A: The inhibition was 59% (active) and 52% (active).

Q: How did the inhibition turn out when NC(=O)Cn1cnc2c(cnn2-c2ccc(F)cc2)c1=O was run?
A: The inhibition was “inactive”.

Q: O=C(Nc1cccc(OCc2cc(=O)n3cc(Cl)ccc3n2)c1)c1cccs1 was tested. Which inhibition did it give?
A: Its inhibition is “inactive”.

Q: For O=C1N=C(N2CCOCC2)S/C1=C/c1ccc(F)cc1, which inhibition is on record?
A: Its inhibition is “inactive”.

Q: Which inhibition does the source give for COc1cccc(-c2c(C#N)c(N)n3c(nc4ccccc43)c2C#N)c1 here?
A: The inhibition was “inactive”.

Q: For CCN(CC)C(=O)[C@@H]1C[C@H](n2cc(Cn3c(C)nc4ccccc43)nn2)CN1, which inhibition is on record?
A: Its inhibition is “inactive”.

Q: N#CC(c1ccco1)N1CCN(C(C#N)c2ccco2)CC1 (stereo not drawn) was tested. Which inhibition did it give?
A: Its inhibition is “inactive”.
